Laboratory results taken from ChEMBL document CHEMBL1961873, “Compounds: GSK PKIS; Assays: Nanosyn kinase panel” (2012).

Legend:
[1] = target: RAC-alpha serine/threonine-protein kinase (Homo sapiens) (UniProt P31749); details: at 0.1 µM
[2] = target: RAC-alpha serine/threonine-protein kinase (Homo sapiens) (UniProt P31749); details: at 1 µM
[3] = target: RAC-beta serine/threonine-protein kinase (Homo sapiens) (UniProt P31751); details: at 0.1 µM
[4] = target: RAC-beta serine/threonine-protein kinase (Homo sapiens) (UniProt P31751); details: at 1 µM
[5] = target: RAC-gamma serine/threonine-protein kinase (Homo sapiens) (UniProt Q9Y243); details: at 0.1 µM
Sequence of RAC-gamma serine/threonine-protein kinase (Homo sapiens) (Q9Y243 whole entry): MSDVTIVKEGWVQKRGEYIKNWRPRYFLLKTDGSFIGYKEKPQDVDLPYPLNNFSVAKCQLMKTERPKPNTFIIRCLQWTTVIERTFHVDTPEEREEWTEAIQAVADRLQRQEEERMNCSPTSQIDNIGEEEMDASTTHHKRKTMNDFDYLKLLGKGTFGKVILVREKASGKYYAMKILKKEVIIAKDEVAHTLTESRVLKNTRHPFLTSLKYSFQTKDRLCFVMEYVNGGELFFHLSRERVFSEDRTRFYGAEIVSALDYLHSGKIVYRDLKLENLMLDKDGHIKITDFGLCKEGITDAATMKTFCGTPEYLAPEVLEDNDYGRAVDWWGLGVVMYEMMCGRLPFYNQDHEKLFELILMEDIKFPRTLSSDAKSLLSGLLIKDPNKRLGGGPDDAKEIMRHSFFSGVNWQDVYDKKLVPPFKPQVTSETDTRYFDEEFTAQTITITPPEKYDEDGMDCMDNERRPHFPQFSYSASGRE

[6] = target: RAC-gamma serine/threonine-protein kinase (Homo sapiens) (UniProt Q9Y243); details: at 1 µM
[7] = target: G protein-coupled receptor kinase 6 (Homo sapiens) (UniProt P43250); details: at 0.1 µM
Sequence of G protein-coupled receptor kinase 6 (Homo sapiens) (P43250 whole entry, looked up): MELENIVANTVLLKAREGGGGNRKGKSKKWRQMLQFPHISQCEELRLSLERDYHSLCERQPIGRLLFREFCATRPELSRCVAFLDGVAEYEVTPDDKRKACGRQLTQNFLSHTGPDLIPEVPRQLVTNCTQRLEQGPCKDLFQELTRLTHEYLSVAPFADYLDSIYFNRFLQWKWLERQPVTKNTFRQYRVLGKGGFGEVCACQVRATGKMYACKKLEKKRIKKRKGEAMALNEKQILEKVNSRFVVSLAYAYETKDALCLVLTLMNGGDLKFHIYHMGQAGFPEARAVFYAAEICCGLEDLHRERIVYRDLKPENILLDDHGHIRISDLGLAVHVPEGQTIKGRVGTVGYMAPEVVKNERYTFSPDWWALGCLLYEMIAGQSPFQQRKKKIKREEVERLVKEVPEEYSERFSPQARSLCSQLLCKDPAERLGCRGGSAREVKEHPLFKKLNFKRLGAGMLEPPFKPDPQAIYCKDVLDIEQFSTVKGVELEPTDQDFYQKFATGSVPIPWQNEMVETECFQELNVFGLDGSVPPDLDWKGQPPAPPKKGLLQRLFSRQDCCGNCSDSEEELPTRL

[8] = target: G protein-coupled receptor kinase 6 (Homo sapiens) (UniProt P43250); details: at 1 µM
[9] = target: T1, Rhodopsin kinase GRK7 (Homo sapiens) (UniProt Q8WTQ7); details: at 0.1 µM
T1 sequence (whole entry): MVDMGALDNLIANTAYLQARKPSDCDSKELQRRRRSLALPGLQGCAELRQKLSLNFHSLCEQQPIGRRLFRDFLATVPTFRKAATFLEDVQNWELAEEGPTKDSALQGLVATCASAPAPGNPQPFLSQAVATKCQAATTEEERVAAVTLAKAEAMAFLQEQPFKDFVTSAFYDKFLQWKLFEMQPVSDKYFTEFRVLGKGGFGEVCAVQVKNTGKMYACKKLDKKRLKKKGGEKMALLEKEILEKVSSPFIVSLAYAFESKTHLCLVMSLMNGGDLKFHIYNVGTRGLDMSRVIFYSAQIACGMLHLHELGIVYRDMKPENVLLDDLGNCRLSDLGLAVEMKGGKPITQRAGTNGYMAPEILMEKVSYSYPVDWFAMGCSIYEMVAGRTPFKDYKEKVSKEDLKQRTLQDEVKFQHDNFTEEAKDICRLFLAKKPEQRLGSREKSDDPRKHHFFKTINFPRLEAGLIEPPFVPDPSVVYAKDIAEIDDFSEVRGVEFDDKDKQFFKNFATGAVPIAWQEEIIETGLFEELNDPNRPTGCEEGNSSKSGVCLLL

[10] = target: T1, Rhodopsin kinase GRK7 (Homo sapiens); details: at 1 µM
[11] = target: Serine/threonine-protein kinase MRCK alpha (Homo sapiens) (UniProt Q5VT25); details: at 0.1 µM
Sequence of Serine/threonine-protein kinase MRCK alpha (Homo sapiens) (Q5VT25 whole entry): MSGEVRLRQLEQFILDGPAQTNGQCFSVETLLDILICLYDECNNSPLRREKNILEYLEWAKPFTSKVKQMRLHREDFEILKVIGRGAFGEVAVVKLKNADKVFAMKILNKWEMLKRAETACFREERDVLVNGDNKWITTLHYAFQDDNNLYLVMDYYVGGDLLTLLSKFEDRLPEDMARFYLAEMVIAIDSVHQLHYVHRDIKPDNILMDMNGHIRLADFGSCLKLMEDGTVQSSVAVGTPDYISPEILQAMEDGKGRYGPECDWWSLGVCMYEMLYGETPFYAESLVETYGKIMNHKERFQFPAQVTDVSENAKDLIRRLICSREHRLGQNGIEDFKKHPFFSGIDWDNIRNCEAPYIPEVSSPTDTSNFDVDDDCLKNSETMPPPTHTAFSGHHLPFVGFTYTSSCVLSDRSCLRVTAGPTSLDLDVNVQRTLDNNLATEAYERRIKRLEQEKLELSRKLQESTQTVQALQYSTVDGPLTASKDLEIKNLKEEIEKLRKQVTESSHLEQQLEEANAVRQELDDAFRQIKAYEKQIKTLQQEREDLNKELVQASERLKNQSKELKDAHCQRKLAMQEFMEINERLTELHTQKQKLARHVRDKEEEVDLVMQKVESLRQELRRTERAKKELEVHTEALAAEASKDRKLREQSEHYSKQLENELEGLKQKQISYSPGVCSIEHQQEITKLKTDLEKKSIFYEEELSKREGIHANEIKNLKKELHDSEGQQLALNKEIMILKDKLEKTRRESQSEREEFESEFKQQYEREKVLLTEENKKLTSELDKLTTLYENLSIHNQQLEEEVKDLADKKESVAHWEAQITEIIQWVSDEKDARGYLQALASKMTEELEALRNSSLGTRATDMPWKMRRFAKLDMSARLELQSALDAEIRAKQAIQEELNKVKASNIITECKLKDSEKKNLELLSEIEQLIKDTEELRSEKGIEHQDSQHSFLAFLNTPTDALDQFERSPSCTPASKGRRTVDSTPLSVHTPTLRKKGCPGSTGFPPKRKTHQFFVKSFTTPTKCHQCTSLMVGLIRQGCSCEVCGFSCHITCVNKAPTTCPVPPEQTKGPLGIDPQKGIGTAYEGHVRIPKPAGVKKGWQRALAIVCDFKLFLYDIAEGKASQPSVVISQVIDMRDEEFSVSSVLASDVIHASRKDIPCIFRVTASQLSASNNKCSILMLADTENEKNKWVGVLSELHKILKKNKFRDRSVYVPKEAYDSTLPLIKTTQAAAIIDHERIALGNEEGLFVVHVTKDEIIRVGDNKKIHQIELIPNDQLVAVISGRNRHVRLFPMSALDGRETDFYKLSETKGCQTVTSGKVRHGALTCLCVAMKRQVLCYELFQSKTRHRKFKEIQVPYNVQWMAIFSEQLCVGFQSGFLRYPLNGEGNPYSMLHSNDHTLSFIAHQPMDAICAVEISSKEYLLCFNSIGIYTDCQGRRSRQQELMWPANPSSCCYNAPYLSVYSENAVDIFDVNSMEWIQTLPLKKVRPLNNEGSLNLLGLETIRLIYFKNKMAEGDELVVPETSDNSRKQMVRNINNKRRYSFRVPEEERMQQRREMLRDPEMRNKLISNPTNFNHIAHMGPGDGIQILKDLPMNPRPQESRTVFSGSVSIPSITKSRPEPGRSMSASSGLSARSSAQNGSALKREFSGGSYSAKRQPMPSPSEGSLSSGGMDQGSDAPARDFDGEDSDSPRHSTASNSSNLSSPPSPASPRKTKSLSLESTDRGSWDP

[12] = target: Serine/threonine-protein kinase MRCK alpha (Homo sapiens) (UniProt Q5VT25); details: at 1 µM
[13] = target: Serine/threonine-protein kinase MRCK beta (Homo sapiens) (UniProt Q9Y5S2); details: at 0.1 µM
[14] = target: Serine/threonine-protein kinase MRCK beta (Homo sapiens) (UniProt Q9Y5S2); details: at 1 µM
[15] = target: Ribosomal protein S6 kinase alpha-5 (Homo sapiens) (UniProt O75582); details: at 0.1 µM
[16] = target: Ribosomal protein S6 kinase alpha-5 (Homo sapiens) (UniProt O75582); details: at 1 µM
[17] = target: Ribosomal protein S6 kinase alpha-4 (Homo sapiens) (UniProt O75676); details: at 0.1 µM
Sequence of Ribosomal protein S6 kinase alpha-4 (Homo sapiens) (O75676 whole entry, looked up): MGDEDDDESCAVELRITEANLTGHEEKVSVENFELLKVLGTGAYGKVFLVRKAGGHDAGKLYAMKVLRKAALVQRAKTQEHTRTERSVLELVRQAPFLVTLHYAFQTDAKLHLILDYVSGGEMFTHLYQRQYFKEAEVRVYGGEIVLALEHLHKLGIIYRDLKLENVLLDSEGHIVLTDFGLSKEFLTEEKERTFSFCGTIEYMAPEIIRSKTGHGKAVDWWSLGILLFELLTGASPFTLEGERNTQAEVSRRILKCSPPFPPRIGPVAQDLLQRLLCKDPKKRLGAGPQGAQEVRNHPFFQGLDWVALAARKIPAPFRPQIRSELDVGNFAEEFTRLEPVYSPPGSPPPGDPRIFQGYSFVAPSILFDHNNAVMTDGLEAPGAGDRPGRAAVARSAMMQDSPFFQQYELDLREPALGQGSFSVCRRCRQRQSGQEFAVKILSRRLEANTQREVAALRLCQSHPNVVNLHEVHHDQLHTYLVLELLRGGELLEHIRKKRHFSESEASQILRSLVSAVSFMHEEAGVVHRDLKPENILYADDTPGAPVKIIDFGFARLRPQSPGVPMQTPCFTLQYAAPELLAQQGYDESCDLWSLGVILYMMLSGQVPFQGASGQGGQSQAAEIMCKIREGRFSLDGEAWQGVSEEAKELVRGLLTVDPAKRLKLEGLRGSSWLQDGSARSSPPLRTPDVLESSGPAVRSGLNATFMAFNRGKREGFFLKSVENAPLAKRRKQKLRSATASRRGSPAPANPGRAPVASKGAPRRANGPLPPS

[18] = target: Ribosomal protein S6 kinase alpha-4 (Homo sapiens) (UniProt O75676); details: at 1 µM
[19] = target: Ribosomal protein S6 kinase beta-1 (Homo sapiens) (UniProt P23443); details: at 0.1 µM
Sequence of Ribosomal protein S6 kinase beta-1 (Homo sapiens) (P23443 whole entry, looked up): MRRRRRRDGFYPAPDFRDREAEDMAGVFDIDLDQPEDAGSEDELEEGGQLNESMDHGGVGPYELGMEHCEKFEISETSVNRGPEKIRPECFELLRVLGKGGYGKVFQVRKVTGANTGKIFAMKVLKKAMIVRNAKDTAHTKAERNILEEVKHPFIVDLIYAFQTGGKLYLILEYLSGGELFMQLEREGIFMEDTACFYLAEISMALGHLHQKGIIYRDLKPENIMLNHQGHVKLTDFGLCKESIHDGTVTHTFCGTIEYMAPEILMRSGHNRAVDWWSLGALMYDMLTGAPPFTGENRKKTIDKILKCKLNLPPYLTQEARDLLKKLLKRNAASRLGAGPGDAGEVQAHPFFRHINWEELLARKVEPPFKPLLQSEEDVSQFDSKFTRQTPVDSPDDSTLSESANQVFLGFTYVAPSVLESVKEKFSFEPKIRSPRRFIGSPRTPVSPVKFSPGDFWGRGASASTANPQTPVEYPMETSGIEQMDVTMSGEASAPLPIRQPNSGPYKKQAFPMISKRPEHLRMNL

[20] = target: Ribosomal protein S6 kinase beta-1 (Homo sapiens) (UniProt P23443); details: at 1 µM

Sequence of RAC-alpha serine/threonine-protein kinase (Homo sapiens) (P31749 whole entry): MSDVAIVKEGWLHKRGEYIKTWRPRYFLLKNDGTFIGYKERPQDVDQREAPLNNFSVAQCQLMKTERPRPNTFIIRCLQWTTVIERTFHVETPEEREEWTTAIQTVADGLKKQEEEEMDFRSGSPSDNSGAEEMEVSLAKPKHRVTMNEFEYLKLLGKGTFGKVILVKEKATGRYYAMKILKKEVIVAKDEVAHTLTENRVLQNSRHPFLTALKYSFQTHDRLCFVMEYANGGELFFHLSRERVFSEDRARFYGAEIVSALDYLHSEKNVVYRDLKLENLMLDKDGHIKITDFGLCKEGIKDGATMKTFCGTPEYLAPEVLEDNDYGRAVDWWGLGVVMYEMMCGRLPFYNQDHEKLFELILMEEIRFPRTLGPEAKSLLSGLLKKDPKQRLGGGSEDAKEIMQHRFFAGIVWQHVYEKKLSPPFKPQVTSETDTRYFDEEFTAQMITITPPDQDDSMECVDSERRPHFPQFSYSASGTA
Sequence of RAC-beta serine/threonine-protein kinase (Homo sapiens) (P31751 whole entry): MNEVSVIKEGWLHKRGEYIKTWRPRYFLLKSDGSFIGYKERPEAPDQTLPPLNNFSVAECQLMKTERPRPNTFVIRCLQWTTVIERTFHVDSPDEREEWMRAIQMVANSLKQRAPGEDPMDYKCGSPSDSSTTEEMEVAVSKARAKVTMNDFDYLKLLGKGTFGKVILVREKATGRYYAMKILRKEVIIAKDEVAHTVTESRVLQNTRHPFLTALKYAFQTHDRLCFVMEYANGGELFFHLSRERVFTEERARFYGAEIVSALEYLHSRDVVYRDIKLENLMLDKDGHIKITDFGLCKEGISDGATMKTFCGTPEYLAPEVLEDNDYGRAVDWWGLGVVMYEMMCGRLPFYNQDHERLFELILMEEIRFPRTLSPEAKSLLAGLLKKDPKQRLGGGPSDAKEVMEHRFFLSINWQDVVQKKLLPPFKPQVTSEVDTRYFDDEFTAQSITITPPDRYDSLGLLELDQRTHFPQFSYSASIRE

SMILES	inhibition [1] [%]	inhibition [2] [%]	inhibition [3] [%]	inhibition [4] [%]	inhibition [5] [%]	inhibition [6] [%]	inhibition [7] [%]	inhibition [8] [%]	inhibition [9] [%]	inhibition [10] [%]	inhibition [11] [%]	inhibition [12] [%]	inhibition [13] [%]	inhibition [14] [%]	inhibition [15] [%]	inhibition [16] [%]	inhibition [17] [%]	inhibition [18] [%]	inhibition [19] [%]	inhibition [20] [%]
Clc1ccc(CNc2nccc(-c3cnn4ncccc34)n2)cc1	0.58	0.44	0.17	-0.27	2.1	1.14	5.42	1.78	1.36	-5.11	0	2.46	-1.16	0.3	6.95	7.87	1.14	1.71	1.82	2.04
C#Cc1cccc(Nc2ncnc3ccc(OCCCCNCCS(C)(=O)=O)cc23)c1	-2.83	-3.06	-0.89	-2.09	-1.57	-0.78	7.52	6.6	4.84	8.97	-0.05	7.35	0.55	1.44	2.74	1.8	3.12	3.4	2.59	3.29
O=C(NCC1CC1)c1ccc(-c2cccc(C(=O)NC3CC3)c2)cc1	0.06	0.79	1.68	1.73	1.52	1.7	1.72	-2.28	0.75	-7.67	0.69	-1.55	1.52	1.09	2.45	2.84	0.7	3.88	1.49	1.03
CN1CCN(CCCNc2nc3ccc(Oc4ccc(NC(=O)Nc5cc(C(F)(F)F)ccc5F)cc4)cc3[nH]2)CC1	-3.71	-3.59	-3.19	-0.85	-3.05	-2.98	0.32	-5.54	1.12	-3.95	1.76	-0.74	2.45	2.84	1.13	-0.08	1.93	2.99	1.14	4.19
Fc1ccc(-c2ncn(CCCN3CCOCC3)c2-c2ccncc2)cc1	0.28	-0.27	0.74	0.26	-0.68	1.2	-3.25	-1.04	-1.98	3.1	1.19	1.33	0.96	2.08	0.01	-0.79	0.3	0.33	0.29	-0.43
FC(F)(F)c1cccc(Nc2nccc(-c3cnn4nc(-c5ccccc5)ccc34)n2)c1	0.83	0.65	0.62	1.58	0.22	-2.03	-2.23	-0.87	4.12	6.07	-4.69	-0.12	0.14	0.03	1.36	0.17	1.71	0.86	1.59	0.67
CCC(=O)Nc1ccc(C)c(-c2ccc(C(=O)NCC3CC3)cc2)c1	0.29	0.52	2.4	1.7	0.86	2.4	4.21	3.82	8.7	1.14	0	1.8	-0.7	0.23	0.17	-0.98	1.96	2.63	0.91	1.77
COc1cccc(/C=N/Nc2ncnc3c2cnn3-c2cccc(OC)c2)c1	1.02	-0.26	2.42	1.51	2.66	3.67	5.6	4.38	9.5	5.51	1.64	-0.23	-0.8	0.84	2.19	-0.07	2.48	2.78	1.49	2.2
O=C(Nc1n[nH]c2cc(-c3cc(F)ccc3F)ccc12)C1CC1	0.77	0.09	1.23	1.89	1.03	2.68	2.61	3.76	1.22	6.2	-0.78	-3.13	-0.23	-0.47	1.91	1.12	1.8	3.08	1.01	1.58
CCN(CC)Cc1ccc(Nc2nccc(-c3cnn4ncccc34)n2)cc1	-2.02	-1.93	-2.76	-2.22	-1.29	-1.26	2.33	1.08	10.6	3.71	2.38	4.32	0.71	4.53	0.66	2.51	2.43	7.32	1.81	7.85
O=C1Nc2ccccc2/C1=C/Nc1ccc(-n2cncn2)cc1	0.19	-0.09	1.56	0.9	0.39	2.21	7.2	14.8	5.5	14.9	0.72	3.59	0.37	1.08	5.48	8.54	3.95	13.4	2.05	9.06
COc1cc(Nc2ncc3c(C)nc(-c4cccc(C(F)(F)F)c4)n3n2)cc(OC)c1OC	0.55	0.77	1.62	1.52	1.12	1.21	1.33	4.77	3.66	6.59	-0.66	4.12	-1.16	-0.4	2.79	5.2	2.89	8.48	2.17	5.51
CN(C)CCOc1ccc(-c2cc(-c3ccc4c(c3)CCC4=NO)c(-c3ccncc3)o2)cc1	-0.58	-0.16	-0.71	-0.42	-0.65	5.79	-3.48	-0.1	2.18	-5.7	-0.43	-0.33	-0.99	-2.76	-1.98	-2.88	0.1	-2.21	-1.83	-2.77
